Data: the supplement of paper PMC9262897, “Low-cost anti-mycobacterial drug discovery using engineered E. coli” (Nature Communications, 2022)
Where a name gives a salt, the structure may show the parent alone. ± gives the standard deviation of the averaged measurements.

Columns and labels:
Experiment in all cases: growth (OD600 after 10 h); higher = more growth (less inhibition)
[1] = tested on: E. coli TESEC Alr+ wild-type control; details: compound 0.1 mM; raw OD600 reference: median of DMSO wells 0.241, cell-free background 0.041
Procedure: (§1)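 TESEC Mtb Alr E. coli, or the Alr+ wild-type control, in 384-well plates with Prestwick library compounds at 0.1 mM and 1% DMSO, across arabinose induction levels of 1E3 to 1E7 nM. Growth is read as OD600 after 10 h at 37 °C in triplicate biological replicates.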

E. coli TESEC Mtb Alr [2] = details: compound 0.1 mM
Procedure: as §1

E. coli TESEC Mtb Asd = details: compound 0.1 mM
Procedure: (§2)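 TESEC E. coli strains in which the native enzyme is deleted and replaced by arabinose-inducible Mtb Asd, DapB, CysH or TrpD, each grown in its selective medium. Strains were screened against the Prestwick library at 0.1 mM and 1% DMSO in 384-well format at low and high arabinose induction. Growth is read as OD600 after 10 h in triplicate.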

E. coli TESEC Mtb DapB = details: compound 0.1 mM
Procedure: as §2

E. coli TESEC Mtb Alr [3] = details: compound 0.1 mM; remark: listed apart in the source
Procedure: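 TESEC Mtb Alr E. coli (ΔaraC ΔtolC ΔentC Δalr ΔdadX, arabinose-inducible Mtb Alr) or the Alr+ wild-type control strain, grown in defined M9-fructose medium without D-alanine in 96-well plates with Prestwick library compounds at 0.1 mM and 1% DMSO. Low Alr induction is 0.1 µM arabinose and high induction is 10 mM arabinose.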

[4] = arabinose 1000 nM, raw OD600 reference: median of DMSO wells 0.294, cell-free background 0.041
[5] = arabinose 10000 nM, raw OD600 reference: median of DMSO wells 0.264, cell-free background 0.041
[6] = arabinose 100000 nM, raw OD600 reference: median of DMSO wells 0.201, cell-free background 0.041
[7] = arabinose 1000000 nM, raw OD600 reference: median of DMSO wells 0.193, cell-free background 0.041
[8] = arabinose 10000000 nM, raw OD600 reference: median of DMSO wells 0.146, cell-free background 0.041
[9] = arabinose induction (level): High, raw OD600 reference: median of DMSO wells 0.331, cell-free background 0.041
[10] = arabinose induction (level): Low, raw OD600 reference: median of DMSO wells 0.417, cell-free background 0.041
[11] = arabinose induction (level): High, raw OD600 reference: median of DMSO wells […], cell-free background 0.041
[12] = arabinose induction (level): Low, raw OD600 reference: median of DMSO wells 0.227, cell-free background 0.041
[13] = arabinose 100 nM, raw OD600 reference: median of DMSO wells 0.413, cell-free background 0.052
[14] = arabinose 10000000 nM, raw OD600 reference: median of DMSO wells […], cell-free background 0.052

Row | Structure (SMILES) | growth [1] | growth (E. coli TESEC Mtb Alr [2]; [4]) | growth (E. coli TESEC Mtb Alr [2]; [5]) | growth (E. coli TESEC Mtb Alr [2]; [6]) | growth (E. coli TESEC Mtb Alr [2]; [7]) | growth (E. coli TESEC Mtb Alr [2]; [8]) | growth (E. coli TESEC Mtb Asd; [9]) | growth (E. coli TESEC Mtb Asd; [10]) | growth (E. coli TESEC Mtb DapB; [11]) | growth (E. coli TESEC Mtb DapB; [12]) | growth (E. coli TESEC Mtb Alr [3]; [13]) | growth (E. coli TESEC Mtb Alr [3]; [14])
1 | COc1ccc2c(c1)c(CC(=O)OCC(=O)O)c(C)n2C(=O)c1ccc(Cl)cc1 [Acemetacin] | 0.154 ± 0.0063 | 0.198 ± 0.012 | 0.195 ± 0.0045 | 0.139 ± 0.0049 | 0.109 ± 0.0015 | 0.131 ± 0.0045 | 0.21 ± 0.078 | 0.211 ± 0.012 | 0.152 ± 0.0045 | 0.185 ± 0.024 | 0.362 ± 0.084 | 0.183 ± 0.012
2 | c1ccc(-c2ccc(C(c3ccccc3)n3ccnc3)cc2)cc1 (centres undefined) [Bifonazole] | 0.048 ± 0.0064 | 0.0456 ± 0.0051 | 0.0548 ± 0.0019 | 0.0516 ± 0.0035 | 0.0499 ± 0.0019 | 0.0504 ± 0.0085 | 0.048 ± 0.00098 | 0.0481 ± 0.0011 | 0.0611 ± 0.0018 | 0.0597 ± 0.0022 | 0.0739 ± 0.015 | 0.0689 ± 0.0074
3 | COc1ccc(-c2cc(=O)c3c(O)cc(O[C@@H]4O[C@H](CO[C@@H]5O[C@@H](C)[C@H](O)[C@@H](O)[C@H]5O)[C@@H](O)[C@H](O)[C@H]4O)cc3o2)cc1O [Diosmin] | 0.296 ± 0.0078 | 0.334 ± 0.01 | 0.277 ± 0.0034 | 0.248 ± 0.011 | 0.192 ± 0.013 | 0.1645 ± 0.00064 | 0.421 ± 0.085 | 0.358 ± 0.04 | 0.225 ± 0.016 | 0.243 ± 0.017 | 0.437 ± 0.026 | 0.426 ± 0.065
4 | Nc1ccn([C@@H]2O[C@H](CO)[C@@H](O)[C@@H]2O)c(=O)n1 [Cytarabine] | 0.24 ± 0.0059 | 0.307 ± 0.0036 | 0.247 ± 0.0079 | 0.214 ± 0.025 | 0.1685 ± 0.00085 | 0.171 ± 0.002 | 0.309 ± 0.032 | 0.305 ± 0.02 | 0.224 ± 0.024 | 0.229 ± 0.026 | 0.406 ± 0.0096 | 0.31 ± 0.0066
5 | COc1ccc(CC2c3cc(OC)c(OC)cc3CC[N+]2(C)CCC(=O)OCCCCCOC(=O)CC[N+]2(C)CCc3cc(OC)c(OC)cc3C2Cc2ccc(OC)c(OC)c2)cc1OC (centres undefined) [Atracurium besylate] | 0.177 ± 0.0075 | 0.271 ± 0.013 | 0.25 ± 0.011 | 0.174 ± 0.014 | 0.127 ± 0.0067 | 0.137 ± 0.006 | 0.283 ± 0.059 | 0.398 ± 0.037 | 0.171 ± 0.017 | 0.218 ± 0.05 | 0.416 ± 0.014 | 0.336 ± 0.06
6 | C[C@]12CC[C@@H]3c4ccc(O)cc4C[C@@H](CCCCCCCCC[S+]([O-])CCCC(F)(F)C(F)(F)F)[C@H]3[C@@H]1CC[C@@H]2O (some centres undefined) [Fulvestrant] | 0.265 ± 0.015 | 0.296 ± 0.016 | 0.27 ± 0.009 | 0.195 ± 0.017 | 0.179 ± 0.012 | 0.137 ± 0.005 | 0.379 ± 0.022 | 0.415 ± 0.041 | 0.212 ± 0.0092 | 0.258 ± 0.091 | 0.413 ± 0.03 | 0.355 ± 0.028
7 | CNC(=O)c1c(I)c(C(=O)NCC(=O)Nc2c(I)c(C(=O)O)c(I)c(C(=O)NCCO)c2I)c(I)c(N(C)C(C)=O)c1I [Ioxaglic acid] | 0.239 ± 0.0087 | 0.2972 ± 0.0024 | 0.28 ± 0.0056 | 0.219 ± 0.0065 | 0.215 ± 0.015 | 0.139 ± 0.0059 | 0.343 ± 0.027 | 0.359 ± 0.048 | 0.198 ± 0.013 | 0.211 ± 0.013 | 0.426 ± 0.0094 | 0.3518 ± 0.0018
8 | CC(=O)OC(C)C[N+](C)(C)C (centres undefined) [Methacholine chloride] | 0.238 ± 0.0071 | 0.282 ± 0.0064 | 0.269 ± 0.0094 | 0.171 ± 0.011 | 0.187 ± 0.0089 | 0.134 ± 0.0072 | 0.361 ± 0.092 | 0.428 ± 0.025 | 0.2263 ± 0.0013 | 0.243 ± 0.023 | 0.413 ± 0.021 | 0.361 ± 0.015
9 | CO/N=C(\C(=O)N[C@@H]1C(=O)N2C(C(=O)O)=C(COC(N)=O)CS[C@H]12)c1ccco1 [Cefuroxime sodium salt] | 0.0579 ± 0.0016 | 0.0404 ± 0.0013 | 0.0396 ± 0.00059 | 0.0725 ± 0.0027 | 0.0701 ± 0.0021 | 0.115 ± 0.0014 | 0.213 ± 0.0073 | 0.232 ± 0.0044 | 0.229 ± 0.013 | 0.16 ± 0.009 | 0.04693 ± 0.0004 | 0.169 ± 0.024
10 | Cn1cnc2c1c(=O)[nH]c(=O)n2C [Theobromine] | 0.255 ± 0.0061 | 0.313 ± 0.018 | 0.289 ± 0.015 | 0.218 ± 0.02 | 0.189 ± 0.0034 | 0.155 ± 0.011 | 0.483 ± 0.0089 | 0.454 ± 0.03 | 0.206 ± 0.008 | 0.249 ± 0.036 | 0.404 ± 0.014 | 0.365 ± 0.022
11 | CC(C(=O)O)c1cccc(C(=O)c2ccccc2)c1 (centres undefined) [Ketoprofen] | 0.227 ± 0.0059 | 0.249 ± 0.014 | 0.271 ± 0.012 | 0.172 ± 0.012 | 0.191 ± 0.0088 | 0.145 ± 0.0059 | 0.247 ± 0.013 | 0.335 ± 0.038 | 0.184 ± 0.018 | 0.248 ± 0.058 | 0.428 ± 0.018 | 0.36 ± 0.005
12 | C[N+]1(C)CCC(OC(=O)C(O)(c2ccccc2)C2CCCC2)C1 (centres undefined) [Glycopyrrolate] | 0.223 ± 0.0096 | 0.301 ± 0.0095 | 0.267 ± 0.0065 | 0.185 ± 0.021 | 0.1866 ± 0.001 | 0.138 ± 0.0078 | 0.337 ± 0.055 | 0.425 ± 0.04 | 0.194 ± 0.025 | 0.196 ± 0.011 | 0.408 ± 0.0092 | 0.335 ± 0.014
13 | CCOC(=O)c1ccc(N)cc1 [Benzocaine] | 0.249 ± 0.0072 | 0.324 ± 0.02 | 0.263 ± 0.0073 | 0.213 ± 0.011 | 0.182 ± 0.0029 | 0.1551 ± 0.0012 | 0.469 ± 0.013 | 0.453 ± 0.027 | 0.212 ± 0.013 | 0.24 ± 0.034 | 0.4093 ± 0.00068 | 0.323 ± 0.018
14 | CCc1cccc(CC)c1NC(=O)CN(CC(=O)O)CC(=O)O [Etifenin] | 0.2457 ± 0.00078 | 0.295 ± 0.011 | 0.276 ± 0.0042 | 0.231 ± 0.012 | 0.192 ± 0.011 | 0.146 ± 0.0052 | 0.29 ± 0.033 | 0.375 ± 0.09 | 0.179 ± 0.015 | 0.196 ± 0.003 | 0.412 ± 0.012 | 0.338 ± 0.017
15 | CCN(CC)CCNC(=O)COc1ccc(OC)cc1 [Mefexamide hydrochloride] | 0.24 ± 0.0042 | 0.285 ± 0.019 | 0.2683 ± 0.0018 | 0.196 ± 0.01 | 0.182 ± 0.0058 | 0.143 ± 0.0038 | 0.304 ± 0.1 | 0.411 ± 0.013 | 0.225 ± 0.041 | 0.227 ± 0.026 | 0.421 ± 0.0097 | 0.343 ± 0.0047
16 | CN1CCCN(C(c2ccccc2)c2ccc(Cl)cc2)CC1 (centres undefined) [Homochlorcyclizine dihydrochloride] | 0.189 ± 0.0068 | 0.137 ± 0.082 | 0.169 ± 0.0051 | 0.09 ± 0.04 | 0.0532 ± 0.00092 | 0.0545 ± 0.00056 | 0.123 ± 0.011 | 0.152 ± 0.015 | 0.169 ± 0.0068 | 0.215 ± 0.039 | 0.413 ± 0.0053 | 0.118 ± 0.018
17 | O=C1NCN(c2ccccc2)C12CCN(CCCC(c1ccc(F)cc1)c1ccc(F)cc1)CC2 [Fluspirilen] | 0.0416 ± 0.0009 | 0.044 ± 0.0032 | 0.0402 ± 0.00092 | 0.0775 ± 0.0044 | 0.0438 ± 0.0018 | 0.0681 ± 0.0024 | 0.0816 ± 0.034 | 0.0703 ± 0.0098 | 0.167 ± 0.014 | 0.19 ± 0.021 | 0.0516 ± 0.00059 | 0.0605 ± 0.008
